# Screens from PubChem.
# MITF TRPM1 inh: inhibitors of MITF-driven TRPM1 promoter in melanoma cells | SK-MEL-5 TRPM1 promoter luciferase, 24 h | 330,000 tested, 0.83% active | inhibition, % at 12.5 µM | AID 488899;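 active = mean inhibition across replicates of 60% or more, whatever share of single replicates reaches that level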
# TWEAK Fn14 block: inhibitors of TWEAK-Fn14 interaction signaling | TWEAK-stimulated Fn14 reporter cells, luciferase luminescence, 8 h | inhibition, % at 10 µM | 360,000 tested, 2% active; in the data active = inhibition above about 50%
# TROY NFkB inh: TROY signaling inhibition. 360,000 tested, 0.98% active. AID 1347056. inhibition, % at 10 µM. Q293 LMP1-TROYcd NF-kB luciferase reporter, 4 h;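 active = compounds whose plate-normalised and pattern-corrected inhibition of the luciferase reporter signal at the single screening dose is 50% or more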
# MITF TRPM1 HTS: increases MITF-driven TRPM1 promoter luciferase signal | SK-MEL-5 TRPM1-promoter luciferase, 24 h; % of positive control, neutral wells = 0 | activation, % at 12.5 µM | 300,000 tested, 0.75% active | AID 588334;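 active = mean activation of at least 80% with every replicate also reaching 80%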;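 note: 0% = neutral control wells and 100% = parthenolide positive control wells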
# EBV LMP1 NFkB: reduces LMP1-driven NF-kappaB luciferase signal; 350,000 tested, 0.69% active; inhibition, % at 12.5 µM; LMP1-induced NF-kappaB luciferase reporter cells, luminescence; in the data active = inhibition above about 41%;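 note: 0% = neutral control wells and 100% = reference inhibitor control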
# LGR2 inh: Drosophila LGR2 receptor signaling inhibition; 380,000 tested, 0.35% active; inhibition, % at 9.99 µM; AID 720647; HEK293 LGR2, CRE-luciferase, bursicon-stimulated, 4 h;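 active = drop in luminescence signal, shown as inhibition above about 50% in the replicate tests, limit read from the data, passing the limit was not always enough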;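 note: agonist challenge used bursicon conditioned medium at about half maximal strength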
# * hit, by the source's call; ? = inconclusive; · = no result given. Hits are enriched below; roughly 3% of the tested compounds scored in any of these assays.
SMILES,MITF TRPM1 inh,TWEAK Fn14 block,TROY NFkB inh,MITF TRPM1 HTS,EBV LMP1 NFkB,LGR2 inh
c1ccn(-c2ccc(-c3ccn[nH]3)cc2)c1,-89,-10,-35,93*,-34,-80
O=[N+]([O-])c1ccc(NN=Cc2cccc([N+](=O)[O-])c2)cc1,-10,-27,-51,10,-9,-7
Cc1c(NC(=O)c2cccc(NC(=O)COc3ccccc3)c2)c(=O)n(-c2ccccc2)n1C,3,-1,6,-3,7,5
Cc1ccc(NC(=O)c2ccc(C(C)(C)C)cc2)cc1[N+](=O)[O-],-115,5,-26,121*,-32,-54
Cc1ccccc1/C=N/Nc1nc2ccccc2[nH]1,-36,7,-29,34,-16,-59
NC(=O)c1sc2nc3c(c(-c4ccco4)c2c1N)CCC3,7,17,13,-5,31,7
Cc1ccc(S(=O)(=O)Nc2ccccc2-c2ccccc2NS(=O)(=O)c2ccc(C)cc2)cc1,7,-1,52*,-7,6,·
CCC(=O)N1CCc2cc(S(=O)(=O)CCC(=O)NCc3ccco3)ccc21,3,101*,10,0,2,-6
CCOCCCn1c(SCc2nc3ccccc3s2)nc2ccccc2c1=O,5,73*,53*,-4,28,?
Cc1ccc(S(=O)(=O)NC(CC(C)C)C(=O)Oc2ccc3c4c(c(=O)oc3c2)CCC4)cc1 (centres undefined),5,34,69*,-4,-2,21
c1ccc(CNc2nc3ccccc3[nH]2)cc1,-76,-19,-73,83*,-1,-33
Cn1nc(C(F)(F)F)c2cc(C(=O)Nc3ccc(F)c(Cl)c3)sc21,-4,1,61*,·,20,13
CSc1ncccc1C(=O)Nc1ccc2c(c1)OCCO2,-4,50*,2,7,-7,-6
COc1ccc(Nc2nc(NCc3cccs3)nc3ccsc23)cc1OC,·,54*,32,·,·,-15
C(=Cc1cccnc1)c1ccncc1,-16,18,16,16,6,11
CC1CCN(CC(CS(=O)(=O)c2ccc([N+](=O)[O-])cc2)N2CCC(C)CC2)CC1 (centres undefined),84*,8,-1,-84,-2,-14
COc1ccc(CNCCC(c2ccc(OC(C)C)cc2)c2ccccc2OC)cc1OC (centres undefined),66*,5,15,·,11,-4
O=c1[nH]c(N/N=C\c2ccc3c(c2)OCO3)nc2ccccc12,-49,10,-12,52,-11,·
CCOC(=O)c1ccc(N2C(=O)CC(Sc3nnc(C)s3)C2=O)cc1 (centres undefined),-3,69*,·,3,5,·
O=C(Nc1ccc2c(c1)CCC2)c1c(F)cccc1Cl,-88,-20,-71,88*,-46,-23
O=C(NC(=S)Nc1ccccc1[N+](=O)[O-])c1ccccc1,-60,-13,-25,·,-13,-26
COc1ccc(C#Cc2ccc3c(c2)O[C@H](CN(C)S(=O)(=O)c2ccccc2F)[C@@H](C)CN([C@@H](C)CO)S3(=O)=O)cc1,·,·,·,·,·,-20
COc1ccc(NC(=O)N(C)C[C@H]2OCCCC[C@H](C)Oc3ccc(NC(=O)NC(C)C)cc3C(=O)N([C@@H](C)CO)C[C@@H]2C)cc1,·,·,·,·,·,-6
COCc1cn(CC[C@@H]2CC[C@@H](NC(=O)Nc3ccc(Cl)cc3)[C@H](CO)O2)nn1,·,·,·,·,·,-3
CCOc1cc(/C=N/O)ccc1OCc1ccc([N+](=O)[O-])cc1,-27,-12,-23,26,-9,-4
CCCOc1ccc(/C=N/Nc2ccccn2)cc1OC,-80,-14,-42,91*,-28,-60
C[C@H](CO)N1C[C@H](C)[C@@H](CN(C)S(=O)(=O)c2ccccc2)Oc2ccc(NC(=O)Nc3ccc(C(F)(F)F)cc3)cc2C1=O,-3,61*,36,2,-6,9
O=C(c1ccc(Cl)cc1)c1coc2ccc(O)cc12,-85,20,-9,87*,0,·
CCCC(=O)Nc1ccc2c(c1)C(=O)N(C)[C@@H]1CC[C@H](CC(=O)NCCc3ccncc3)O[C@@H]1CO2,·,·,·,·,·,3
C[C@@H]1CN([C@H](C)CO)C(=O)c2cc(-c3ccc(F)cc3)cnc2O[C@H]1CN(C)C(=O)C1CCC1,·,·,·,·,·,3
